The record followed here is PubChem BioAssay (NCATS).

Results filed as inconclusive are left out. Unmarked numbers belong to inactive results. The source made the active and inactive calls. Calls come from the whole dose curve; as a rule, active = well fitted cell-killing curve with a large enough effect; inconclusive = small, poorly fitted or top-dose-only effect; inactive = no such curve, though single readings can be large or run the other way.
Potency is the fitted concentration of half-maximal effect.

This test in a line: Quantitative High-Throughput drug screen in 47 multiple myeloma cell lines against the NCATS MIPE library collection: JIM3_ECACC cell viability assay (AID 1918963; note: nearly all actives have a fitted effect of over 35% in size). The following applies: JIM3 myeloma viability, CellTiter-Glo ATP, 48 h; series mostly up to 45.8 µM; viability, percent of control: at the top concentration. An excerpt:
PI: Beverly A. Mock Ph.D.
Laboratory of Cancer Biology and Genetics,
Center for Cancer Research, National Cancer Institute,
National Institute of Health, Bethesda, Maryland
Drug resistance and disease progression are common in multiple myeloma (MM) patients, underscoring the need for new therapeutic combinations. […] We hypothesized that effective combinations would reduce MYC expression and enhance p16 activity. […] These preclinical data identify potentially useful drug combinations for evaluation in drug-resistant MM and reveal potential mechanisms of combined drug sensitivity.
Described herein is the primary MIPE qHTS used to cherrypick compounds. Validated compounds were then further tested for potential synergistic activiy.
[1] Peat TJ, Gaikwad SM, Dubois W, Gyabaah-Kessie N, Zhang S, Gorjifard S, Phyo Z, Andres M, Hughitt VK, Simpson RM, Miller MA, Girvin AT, Taylor A, Williams D, D'Antonio N, Zhang Y, Rajagopalan A, Flietner E, Wilson K, Zhang X, Shinn P, Klumpp-Thomas C, McKnight C, Itkin Z, Chen L, Kazandijian D, Zhang J, Michalowski AM, Simmons JK, Keats J, Thomas CJ, Mock BA. Drug combinations identified by high-throughput screening promote cell cycle transition and upregulate Smad pathways in myeloma. Cancer Lett. 2023 Aug 1;568:216284. doi: 10.1016/j.canlet.2023.216284. Epub 2023 Jun 24. PMID: 37356470; PMCID: PMC10408729.
SEQUENCE No. (e.g., 1, 2, 3, etc.); […] (e.g., Cells, Incubation, Reagent, etc.); VALUE and DESCRIPTION.
1; Cells; 5 uL; white, solid bottom 1536-well Greiner assay plate.
2; Compounds; 23 nL; Kalypsis pin tool (Wako USA) equipped with a 1536-well pin head to transfer to the assay plates.
3; Incubation; 48 hours; 37C incubation.
4; Reagent;5uL; CellTiter Glo (Promega).
5; Detector; 425V; Luminescence; Viewlux PerkinElmer.
NOTES (numbers refer to Sequence numbers above)
1. The cell-based screening methods employed in this study were like those previously published. Briefly, the corresponding myeloma cell lines were screened in 1,536-well plates with 500 cells, 5-uL per well for inhibition of cell viability (assessed by measuring ATP levels with CellTiterGlo).
2. NCATS MIPE 4.0 library of approved and investigational drugs were added using the Kalypsis pin tool. Wells treated with DMSO only for 100% viability and media only wells for 0% viability were used as controls.
3. The assay plates were covered and incubated for 48 hours in a 37C, 5% CO2 incubator with controlled humidity.
4. After 48 hours, CellTilter-GloTM luminescent substrate mix (Promega) reagent was added to the assay plate and plates we incubated for 5 min at room temperature.
5. Signal was measured as median relative luminescence units on a ViewLux (PerkinElmer) multiplate reader.
[1] Heske CM, Davis MI, Baumgart JT, Wilson K, Gormally MV, Chen L, Zhang X, Ceribelli M, Duveau DY, Guha R, Ferrer M, Arnaldez FI, Ji J, Tran HL, Zhang Y, Mendoza A, Helman LJ, Thomas CJ. Matrix Screen Identifies Synergistic Combination of PARP Inhibitors and Nicotinamide Phosphoribosyltransferase (NAMPT) Inhibitors in Ewing Sarcoma. Clin Cancer Res. 2017 Dec 1;23(23):7301-7311. doi: 10.1158/1078-0432.CCR-17-1121. Epub 2017 Sep 12. PMID: 28899971; PMCID: PMC6636827.
A general note: ATP-based viability assays read luminescence as a measure of living cells.
On to `Cc1cc(NC(=O)Nc2ccc(N(C)C)cc2)c2cc(F)cc(F)c2n1`, for which the “viability, percent of control” value is 133%.

On to `CC(=O)O[C@]1(C(C)=O)CC[C@H]2[C@@H]3C=C(Cl)C4=CC(=O)[C@@H]5C[C@H]5[C@]4(C)[C@@H]3CC[C@@]21C`, for which the Potency was 23.5 µM (active).

With `CC(C)C[C@H](NC(=O)c1cc2ccccc2s1)C(=O)N1CCN(C(=O)[C@H](CO)NS(=O)(=O)c2ccc(Cl)cc2Cl)CC1`, the Potency was 20.9 µM (active).

Consider `Cc1cn([C@@H]2C[C@@H](O)[C@H](CO)O2)c(=O)[nH]c1=O`, for which the “viability, percent of control” value was 107%.

With `CC(NCCc1ccc(O)cc1)C(O)c1ccc(O)cc1` (stereo not given), the “viability, percent of control” value is 105%.

On to `Cc1c(C(=O)Nc2ccc(N3C[C@@H](C)O[C@@H](C)C3)nc2)cccc1-c1ccc(OC(F)(F)F)cc1`, for which the “viability, percent of control” value is 116%.

In the case of `Cc1cccc(-c2[nH]c(C(C)(C)C)nc2-c2ccc3c(c2)OCO3)n1`, the Potency is 0.833 µM (active).

As for `C[C@@H]1[C@H](C)CC[C@]2(C(=O)O)CC[C@]3(C)C(=CC[C@@H]4[C@@]5(C)CC[C@H](O)C(C)(C)[C@H]5CC[C@]43C)[C@@H]12`, the “viability, percent of control” value was 80.5% [at 92.2 µM].

Take `Nc1ccn([C@@H]2O[C@H](CO)[C@@H](O)[C@H]2O)c(=O)n1`: the “viability, percent of control” value is 86.9%.

Turning to `COc1cc2nc(-c3cc(F)ccc3O)nc(N[C@@H]3CNC[C@@H]3C(C)(C)O)c2cc1OC`, the Potency is 7.43 µM (active).

Take `O=C(O)c1ccc(O)c2ncc(N3CCOCC3)cc12`: the Potency is 18.7 µM (active).

With `CC1C(=O)OC2C(O)C34C5CC(C(C)(C)C)C36C(OC(=O)C6O)OC4(C(=O)O5)C12O` (stereo not given), the “viability, percent of control” value was 127%.

As to `Cc1cnc(Nc2cccc(CN3CCOCC3)c2)nc1Nc1cccc(S(=O)(=O)NC(C)(C)C)c1`, the Potency is 2.96 µM (active).

Consider `Clc1ccc(C2(c3ccc(-c4cn[nH]c4)cc3)CCNCC2)cc1`, for which the Potency is 26.4 µM (active).

`CCCCCOC(=O)Nc1nc(=O)n([C@@H]2O[C@H](C)[C@@H](O)C2O)cc1F` (stereo not given in full): the “viability, percent of control” value was 101%.

With `COC1CCC(C(=O)c2ccc3nc4c(cc3c2)CCCO4)CC1` (stereo not given), the Potency is 14.8 µM (active).

Turning to `COc1ccc2cc1Oc1ccc(cc1)C[C@H]1c3cc(c(OC)cc3CCN1C)Oc1c(OC)c(OC)cc3c1[C@H](C2)N(C)CC3`, the Potency is 18.7 µM (active).

With `CC[C@H]1OC(=O)[C@H](C)[C@@H](O[C@H]2C[C@@](C)(OC)[C@@H](O)[C@H](C)O2)[C@H](C)[C@@H](O[C@@H]2O[C@H](C)C[C@H](N(C)C)[C@H]2O)[C@](C)(O)C[C@H](C)C(=NOCOCCOC)[C@H](C)[C@@H](O)[C@]1(C)O`, the “viability, percent of control” value is 87.3%.

On to `NC(=O)c1nnn(Cc2cc(Cl)c(C(=O)c3ccc(Cl)cc3)c(Cl)c2)c1N`, for which the Potency was 26.4 µM (active).

Consider `Cc1cccc2c1CC[C@H](CN1CCC(c3c(Cl)cccc3Cl)CC1)C[C@@H]2O`, for which the Potency is 14.8 µM (active).

For `COc1ccc(CCN(C)CCCOc2ccc(S(=O)(=O)c3[nH]c4ccccc4c3C(C)C)cc2)cc1OC`, the Potency was 18.7 µM (active).

For the compound `Cc1nn(Cc2ccccc2Cl)c(C)c1CN(C)CC(O)COc1ccc(Cl)cc1` (stereo not given), the Potency is 18.7 µM (active).

Turning to `Cc1cc2nc3c(=O)[nH]c(=O)nc-3n(CC(O)C(O)C(O)CO)c2cc1C` (stereo not given), the “viability, percent of control” value is 98%.

As for `O=C(c1ccc(C=Cc2n[nH]c3ccccc23)cc1)N1CCNCC1`, the Potency is 2.64 µM (active).

As for `CCc1cccc(CC)c1NC(=O)N1Cc2[nH]nc(NC(=O)c3ccc(N4CCN(C)CC4)cc3)c2C1`, the Potency was 4.69 µM (active).

With `CN1CCN(c2cccc(Nc3nc4c(-c5ccc(S(C)(=O)=O)cc5)cccn4n3)c2)CC1`, the Potency was 2.96 µM (active).

As for `CN1C(=O)C(Cc2c[nH]c3ccccc23)NC1=S` (stereo not given), the “viability, percent of control” value is 101%.

Turning to `CN1CCC(COc2cnc(-c3cccc(Cn4nc(-c5cccc(C#N)c5)ccc4=O)c3)nc2)CC1`, the Potency is 0.372 µM (active).

For the compound `Cc1[nH]c(C=C2C(=O)Nc3ccc(S(=O)(=O)N(C)c4cccc(Cl)c4)cc32)c(C)c1C(=O)N1CCN(C)CC1`, the Potency was 20.9 µM (active).

`COc1cc([C@H]2Oc3cc([C@H]4Oc5cc(O)cc(O)c5C(=O)[C@H]4O)ccc3O[C@H]2CO)ccc1O`: the Potency is 16.6 µM (active).

On to `CCC=CC[C@H]1C(=O)CC[C@@H]1CC(=O)OC`, for which the “viability, percent of control” value is 115%.

On to `Cc1cc2c(cc1C1(c3ccc(C(=O)O)cn3)CC1)C(C)(C)CCC2(C)C`, for which the Potency was 0.332 µM (active).

In the case of `COc1ccc(-c2nc3ccc(C4=NNC(=O)CC4C)cc3[nH]2)cc1` (stereo not given), the “viability, percent of control” value was 122%.

`CCC[C@@H](NC(=O)[C@@H]1[C@H]2CCC[C@@H]2CN1C(=O)[C@@H](NC(=O)[C@@H](NC(=O)c1cnccn1)C1CCCCC1)C(C)(C)C)C(=O)C(=O)NC1CC1`: the Potency was 20.9 µM (active).

Turning to `COc1ccc(-c2oc3c(CC=C(C)C)c(O)cc(O)c3c(=O)c2O)cc1`, the “viability, percent of control” value is 138%.

Regarding `C#CCN(C)CC1=Cc2ccccc2Oc2ccccc21`, the “viability, percent of control” value was 83.3%.

Turning to `CC1=C(CC(=O)O)c2cc(F)ccc2C1=Cc1ccc(S(C)=O)cc1` (stereo not given), the Potency was 13.2 µM (active).

As to `NS(=O)(=O)c1cc(Cl)c(Cl)c(S(N)(=O)=O)c1`, the “viability, percent of control” value is 115%.

With `Fc1ccc(CNc2ncnc3ccc(F)cc23)cc1`, the Potency is 11.8 µM (active).

`CN(C)c1ccc(-c2nc3ncc(Cl)c(N4CCN(CC(=O)Nc5nccs5)CC4)c3[nH]2)cc1`: the Potency was 3.32 µM (active).
